This excerpt belongs to a sample that is enriched for hits.
RECQ1 inh: inhibitors of human RECQ1 DNA helicase; P46063; RECQ1 DNA unwinding, red fluorescence kinetic read; Potency, µM (titrated, usually from 57.3 µM), for the others: top-dose activity, negative = inhibition, hits mostly inhibitors; 240,000 tested, 0.54% active; AID 2549;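 further: potency means the concentration at half of the fitted maximal effect; plate controls were vehicle for no effect and no enzyme for full effect; nearly all actives have a fitted effect of over 30% in size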
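RECQ1T1 50 nM; forked duplex (20 bp + 30-nt ss tails) 200 nM, ATP 2 mM final; pH 8.0, 2 mM MgCl2, 2.5 ug/ml poly(dI-dC); 15 min compound preincubation; discontinuous kinetic read over 2 h at RT.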
APE1 inh: APE1 (human) endonuclease inhibition | recombinant APE1, TAMRA/BHQ-2 abasic DNA cleavage fluorescence | Potency, µM (titrated, usually from 65.8 µM), inactives show at the highest dose activity change, negative = inhibition, hits mostly inhibitors | 350,000 tested, 0.35% active | P27695;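 further: potency means the concentration at half of the fitted maximal effect; plate controls were vehicle for no effect and reference inhibitor for full effect; nearly all actives have a fitted effect of over 55% in size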
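Activity was derived from the fluorescence gain between first and third kinetic reads (60 s intervals, ex 525/em 598 nm) after 50 nM THF-abasic TAMRA/BHQ-2 duplex was added to 0.75 nM APE1 preincubated 15 min with compound.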
KDM4E inh: blocks human JMJD2E demethylase activity; B2RXH2; JMJD2E catalytic domain, FDH-coupled NADH fluorescence (FDH is formaldehyde dehydrogenase); Potency, µM (doses to about 57.1 µM), for the others: at the highest dose activity change, negative = inhibition, usual class: inhibitors; 230,000 tested, 1.6% active; active means well fitted inhibition curve with a large enough effect, not every such curve was filed as active; inconclusive means small, poorly fitted or top-dose-only effect, or another doubt; inactive means no such curve, though single readings can be large or run the other way;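 further: potency means the concentration at half of the fitted maximal effect; 0% = wells with enzyme and -100% = buffer wells without enzyme; nearly all actives have a fitted effect of over 50% in size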
Target sequence (B2RXH2 1-337 limits assumed): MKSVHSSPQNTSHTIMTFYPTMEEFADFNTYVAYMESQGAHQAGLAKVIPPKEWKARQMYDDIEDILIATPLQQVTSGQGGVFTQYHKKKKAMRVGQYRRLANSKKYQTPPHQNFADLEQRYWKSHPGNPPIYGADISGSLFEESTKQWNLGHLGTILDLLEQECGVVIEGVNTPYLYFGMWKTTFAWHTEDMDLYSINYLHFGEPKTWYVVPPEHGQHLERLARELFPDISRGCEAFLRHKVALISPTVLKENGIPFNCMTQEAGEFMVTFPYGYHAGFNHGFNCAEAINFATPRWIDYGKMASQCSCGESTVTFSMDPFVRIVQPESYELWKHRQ
L3MBTL1 inh-1: blocks human L3MBTL1; Q9Y468; AlphaScreen L3MBTL1–H3K9me1 peptide binding; Potency, µM (doses to about 57.1 µM), for the others: top-dose activity, negative = inhibition, actives largely listed as inhibitors; 230,000 tested, 0.66% active; further: potency means the concentration at half of the fitted maximal effect; on the % scale 0 is the no-effect control and ±100 the full control effect; nearly all actives have a fitted effect of over 60% in size
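Read-out is AlphaScreen signal from streptavidin donor and nickel chelate acceptor beads (10 ug/mL final each) bridging L3MBTL1 (50 nM) and biotinylated K9-monomethylated H3(1-15) peptide (75 nM), after 30 min compound exposure at room temperature.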
BLM inh: blocks DNA unwinding by human BLM helicase; P54132; recombinant BLM DNA unwinding, fluorescence dequenching; Potency, µM (highest dose often 56.1 µM), for inactives: top-dose activity change, negative = inhibition, usual class: inhibitors; 350,000 tested, 0.2% active;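 further: potency means the concentration at half of the fitted maximal effect; plate controls were vehicle for no effect and no enzyme for full effect; nearly all actives have a fitted effect of over 35% in size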
GCN5L2 inh-1: blocks human GCN5L2 histone acetyltransferase. GCN5L2 HAT assay, ThioGlo1 CoA-SH fluorescence. Potency, µM (top dose mostly 58.9 µM), for the others: at the highest dose activity change, negative = inhibition, usual class: inhibitors. 390,000 tested, 0.21% active. AID 504327; further: potency means the concentration at half of the fitted maximal effect; on the % scale 0 is the no-effect control and ±100 the full control effect
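Fluorescence readout, Ex340nm/Em540nm: ThioGlo1 (50uM final) reacts with free CoA thiol released as 20nM GCN5L2 acetylates H3(1-25) peptide (75uM) using acetyl-CoA (70uM). Compound and enzyme sat 15 min beforehand; 20 min room-temperature reaction.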
L3MBTL1 inh-2: validation of human L3MBTL1 methyl-lysine binding inhibitors; L3MBTL1 methyl-lysine binding inhibition, biochemical qHTS; shares compounds with L3MBTL1 inh-1; Potency, µM, usual class: inhibitors; AID 540279; 500 tested, 91% active; further: potency means the concentration at half of the fitted maximal effect; nearly all actives have a fitted effect of over 70% in size
L3MBTL1 ctr: counter-screen for L3MBTL1 inhibitors: AlphaScreen signal interference. shares compounds with L3MBTL1 inh-1. AlphaScreen counterscreen, signal inhibition. Potency, µM (highest dose often 57.1 µM), inactives show at the highest dose activity change, negative = inhibition, hits mostly inhibitors. 500 tested, under 10 active; further: potency means the concentration at half of the fitted maximal effect; 0% is about no effect
GCN5L2 inh-2: confirmation of human GCN5L2 histone acetyltransferase inhibitors. shares compounds with GCN5L2 inh-1. GCN5L2 HAT, ThioGlo1 CoA fluorescence, 20 min. Potency, µM, actives largely listed as inhibitors. 140 tested, 70% active
Numbers without * were called inactive; i = inactive; ? = inconclusive; · = no result shown; [ ] = another dose, or the depositor's remark. Unless noted, the call rests on the fitted dose curve; in most records, active means well fitted curve in the direction sought with a large enough effect; inconclusive means small, poorly fitted or top-dose-only effect, or another doubt; inactive means no such curve, though single readings can be large; an effect the other way counts as inactive or inconclusive.

SMILES	RECQ1 inh	APE1 inh	KDM4E inh	L3MBTL1 inh-1	BLM inh	GCN5L2 inh-1	L3MBTL1 inh-2	L3MBTL1 ctr	others
O=C1NC(=O)N(Cc2ccco2)C(=O)/C1=C/c1ccc(-c2cccc([N+](=O)[O-])c2)o1	?	28µM*	?	28µM*	?	20µM*	3.4*	-21%
Cc1cc(C(C#N)c2ccc(Cl)cc2)c(Cl)cc1NC(=O)c1cc(I)cc(I)c1O (centres undefined)	·	-29%	·	?	?	10µM*	·	·	GCN5L2 inh-2=?
CC(C)N1C(=O)/C(=C/C=C/c2ccco2)C(=O)N(Cc2ccco2)C1=O	10µM*	?	-28%	32µM*	?	?	4.7*	-25%
CN1CCC2(CC1)NC(=O)C1=C(CN(C)CC1)N2	8%	-2%	-3%	28µM*	2%	-1%	?	0%
CC(CCC(=O)O)C1CCC2C3CC[C@H]4CC(O)CC[C@@]4(C)C3CC[C@@]12C (some centres undefined)	3%	?	4%	·	-30%	?	·	·
CC(C)CN1CCCC2(CCN(C(=O)Oc3ccccc3)CC2)C1	-11%	7%	·	·	-2%	-1%	·	·
CC1(C)[C@@H](O)C[C@H]2[C@](C)(O)[C@@H]3CC[C@H]4[C@@H](O)[C@@]3(C[C@@H](O)[C@@]21O)C[C@@]4(C)O	4%	?	·	·	·	7%	·	·
O=C(Nc1cc(C(F)(F)F)cc(C(F)(F)F)c1)c1cc(Cl)ccc1O	-16%	-9%	·	·	-22%	?	·	·
COC(=O)C(C)Oc1cc(C)cc2oc(=O)c3c(c12)CCCC3 (centres undefined)	i	2%	?	·	-2%	·	·	·
